The panel holds about 79,000 compounds, 15% with a hit somewhere; the sample as a whole holds those more often. Active and inactive are the calls of the source. Rule as the data show it: active = growth inhibition above about 70%; inactive = the rest.
Legend:
[1] = NCI Yeast Anticancer Drug Screen. Data for the rad50 strain (AID 155);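 also: 0% = growth of vehicle-only cultures of the same strain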; settings: S. cerevisiae rad50 strain growth inhibition; at 50.0 µM; stronger effect = higher value
How it was run: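 DNA repair mutant yeast, compound exposure, growth read-out; inhibition is taken relative to vehicle.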

[2] = NCI Yeast Anticancer Drug Screen. Data for the mec2-1 strain (AID 157); settings: S. cerevisiae mec2-1 strain, at 50.0 µM, stronger effect = higher value
How it was run: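 Vehicle-treated cultures served as reference for growth inhibition of compound-exposed mec2-1 yeast.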

[3] = NCI Yeast Anticancer Drug Screen. Data for the sgs1 mgt1 strain (AID 161);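 also: 0% = growth of cultures given vehicle only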; settings: S. cerevisiae sgs1 mgt1 strain, at 50.0 µM, stronger effect = higher value
How it was run: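 Read-out: growth inhibition vs vehicle controls. Cells: mutant yeast strain deficient in DNA damage repair.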

[4] = NCI Yeast Anticancer Drug Screen. Data for the cln2 rad14 strain (AID 165);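 also: 0% = growth equal to vehicle treated cultures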; settings: S. cerevisiae cln2 rad14 strain, at 50.0 µM, stronger effect = higher value
How it was run: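 Each compound was tested on cln2 rad14 yeast. Inhibition of growth was calculated against vehicle-exposed controls.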

[5] = NCI Yeast Anticancer Drug Screen. Data for the mlh1 rad18 strain (AID 175); settings: S. cerevisiae mlh1 rad18 strain growth inhibition; at 50.0 µM; stronger effect = higher value
How it was run: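 Vehicle-treated cultures served as the reference for growth inhibition in a yeast strain carrying DNA damage repair alterations exposed to each compound.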

[6] = NCI Yeast Anticancer Drug Screen. Data for the bub3 strain (AID 167); settings: S. cerevisiae bub3 mutant strain, at 50.0 µM, stronger effect = higher value
How it was run: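 In this screen, a yeast mutant lacking normal mitotic checkpoint function is challenged with compound. Relative growth versus vehicle gives the inhibition value.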

Measured: growth inhibition

C=C(C)COC(=O)Nc1cccc(Cl)c1
inactive: [1] 58.9% | [2] -4.15% | [3] 4.7% | [4] 13.4% | [5] 24.9%

CC(C)OC(=O)/C=C/C(=O)OC(C)C (tested in a mixture with another compound)
inactive: [1] -13.1% | [2] -6.9% | [3] -13.6% | [4] -20.4% | [5] -23.1%

CN1CNC(=O)c2n[nH]nc21
inactive: [1] -1.25% | [2] 34.5% | [3] -4.15% | [4] -21% | [5] -2.7%

CC(C)(C)OC(=O)NC1CCC(C(C)(C)C)CC1 (configuration not stated)
inactive: [1] 1.95% | [2] -2.95% | [3] -4% | [4] 8.65% | [5] 24.1%

CC1c2c(cc(=O)n(C)c2O)C(=O)N1Cc1ccccc1 (configuration not stated)
inactive: [1] 2% | [2] 5.75% | [3] 8.7% | [4] -2.6% | [5] -9.4%

CSc1nc(C)c(Br)c(=O)n1C1OC(COC(C)=O)C(OC(C)=O)C(OC(C)=O)C1OC(C)=O (configuration not stated)
inactive: [1] -1.2% | [2] -7.5% | [3] -13.1% | [4] 22.2% | [5] 1.35%

Cc1ccc(CNc2ccccc2)cc1
inactive: [1] 18.9% | [2] -6.45% | [3] 27.3% | [4] 8.8% | [5] 7.55%

COc1c(Cl)cc(Cl)cc1C(c1cc(Cl)cc(Cl)c1OC)C(Cl)(Cl)Cl
inactive: [1] -3.25% | [2] -6.1% | [3] 4.6% | [4] -5% | [5] 7.1%

CCNC(=S)NC1CCCCC1
inactive: [1] -8.35% | [2] 5.15% | [3] 3.65% | [4] -4.05% | [5] 12.3%

CC(C)(C)NC(=O)Oc1ccc2ccccc2c1
inactive: [1] 1.75% | [2] -14.6% | [3] -6% | [4] -84.9% | [5] -15.7%

CCOC(=O)C1(C)CCC(C(=O)OC)C1=O (configuration not stated)
inactive: [1] -36.1% | [2] -31.1% | [3] -54.8% | [4] -5.45% | [5] -18.1%

C/C(=N/N=C(N)N)c1cnn(C(=N)N)c1C
inactive: [1] 15.3% | [2] 13.3% | [3] 18.2% | [4] 19.4% | [5] 28.4%

O=C(O)C(O)C(O)C(O)C(O)C(O)CO.[NH-]C1CCCCC1[NH-].[Pt+2] (configuration not stated)
inactive: [1] -18.3% | [2] 4.4% | [3] -30.4% | [4] 7.4% | [5] -49.5%

O=C(C[n+]1cc(Br)cc(Br)c1)c1ccc(Cl)cc1
inactive: [1] -9.6% | [2] -15.8% | [3] -13% | [4] -13.8% | [5] -7.9%

COc1c(O)ccc(C(=O)O)c1N
inactive: [1] 13% | [2] 6.55% | [3] 14.1% | [4] 10.1% | [5] -17.4%

O=C(O)c1ccncc1S(=O)(=O)O
inactive: [1] -20.6% | [2] -36.2% | [3] -24.3% | [4] -8.4% | [5] -9.9%

CC(=O)OC(C)C1(C)CCC2CCCC(C)(C)C2C1 (configuration not stated)
inactive: [1] -6.4% | [2] -5.15% | [3] -11.9% | [4] 0.7% | [5] -13.7%

Cc1cccc(-c2nnc(-c3cccc4ccccc34)o2)c1
inactive: [1] 8.8% | [2] -28.8% | [3] 43.8% | [4] 14.3% | [5] 13.4%

C[Si](C)(C)CCCO
inactive: [1] 0.25% | [2] 17.8% | [3] 3.3% | [4] 6.9% | [6] 9.25% | [5] 10%

O=c1[nH]nc(-c2ccccc2)n1-n1cccc1
inactive: [1] -9.25% | [2] -26.1% | [3] -5.95% | [4] -3.6% | [5] -6.25%

Clc1ccccc1C1N2CCCCC2[C@@H]2c3[nH]c4ccccc4c3CCN12 (some centres not stated)
inactive: [1] -14.8% | [2] -1.35% | [3] 9.25% | [4] 9.25% | [5] 2.4%

Nc1ccc2nc3n(c(=O)c2c1)CCCCC3
inactive: [1] -25.1% | [2] -11.4% | [3] 1.4% | [4] 23.2% | [6] 0.65% | [5] 10.8%

c1ccc2nn(C3CCCCO3)nc2c1 (configuration not stated)
inactive: [1] -8.05% | [2] -9.85% | [3] -25.9% | [4] -18.1% | [5] -54.6%

COc1cc(Br)c(C2SCC(=O)N2c2nncs2)cc1OC (configuration not stated)
inactive: [1] 1.55% | [2] 11.3% | [3] 7.9% | [4] 0.7% | [5] 26.6%

O=S(=O)(SC(S(=O)(=O)c1ccccc1)S(=O)(=O)c1ccccc1)c1ccccc1
inactive: [1] 13.2% | [2] 9.35% | [3] 39.4% | [4] 1% | [5] 39.2%

O=c1nc(N2CCSCC2)ccn1C1OC(CO)C(O)C1O (configuration not stated)
inactive: [1] -6.5% | [2] -6.7% | [3] -8.45% | [4] -5.75% | [5] -2.25%

CC(=O)OCC(CO)(CO)COC(C)=O
inactive: [1] 8.25% | [2] 8.65% | [3] -16.2% | [4] 7.45% | [5] -6.7%

CC(=O)Nc1cc(Cl)c(Oc2ccccc2)cc1[N+](=O)[O-]
inactive: [1] 19.2% | [2] 27.9% | [3] 27.7% | [4] 33% | [5] 14.6%

O=C(NCCc1ccccc1)[C@H]1CCCC[C@@H]1CCO
inactive: [1] 19.4% | [2] 0.85% | [3] -31.9% | [4] 0.4% | [5] -28.6%

COc1ccccc1/C=C(\S)C(=O)O
inactive: [1] -18.9% | [2] -6.9% | [3] -19.3% | [4] -43.5% | [5] 8.45%

CCCCCCC[CH2][Sn]1([CH2]CCCCCCC)[O]C2C(CO)OC(n3ccc4c(N)ncnc43)C2[O]1 (configuration not stated)
inactive: [1] -0.4% | [2] 15.2% | [3] 18.1% | [5] -0.85%
active: [4] 70.2%

Cc1cc2c(=O)c(C(=O)O)c[nH]c2cc1-n1cccc1
inactive: [1] 41.8% | [2] 23.6% | [3] 45% | [4] 15.7% | [5] 33.2%

COc1ccccc1NC(=O)NC1CCCCC1
inactive: [1] -2.8% | [2] -4.65% | [3] -8.2% | [4] -88% | [5] -15.2%

[N-]=[N+]=CC(=O)C(CN)(Cc1ccccc1)c1ccc(Cl)cc1 (configuration not stated)
inactive: [1] 35.1% | [2] 1.45% | [3] 9.1% | [4] -31.9% | [5] 9.05%

Nc1nc(Br)nc2ncn(C3CC(O)C(CO)O3)c12 (configuration not stated)
inactive: [1] 20.1% | [2] 3.8% | [3] 18.3% | [4] -2.25% | [5] -4.9%

CC(=O)N(C(=O)CC(=O)N/N=C\c1ccc(Br)c(N(CCC#N)CCC#N)c1)c1ccc(Cl)cc1
inactive: [1] 7.7% | [2] 0.6% | [3] 8.1% | [4] -7.8% | [5] -3.35%

CCCCCCCCC(C)c1cccc(C(C)CCCCCCCC)c1O (configuration not stated)
inactive: [1] 33% | [2] 14.6% | [3] 10.5% | [4] 22.2% | [5] 2.6%

CC(=O)Nc1ccc(C(=O)NN2C(=O)CSC2c2ccc([N+](=O)[O-])cc2)cc1 (configuration not stated)
inactive: [1] -24.1% | [2] -39.8% | [3] -54.5% | [4] -6.3% | [5] -53.2%

CN(C)C1=NC(NC2CCCCC2)(N(C)C)OC(N(C)C)=N1 (configuration not stated)
inactive: [1] 1% | [2] -0.9% | [3] 3.2% | [4] 20.2% | [5] 10.8%

Nc1ccc(Cl)c(N)c1
inactive: [1] 9.1% | [2] 26.4% | [3] 18.2% | [4] 20.1% | [5] 21.9%

From PubChem BioAssay (NCI)
